Measured values: PubChem BioAssay AID2707 (National Center for Advancing Translational Sciences (NCATS), 2010)
Some of the results follow. Calls of active or inactive are those of the source.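 The calls were made as follows: active = potency below 100 µM; inconclusive = dose-dependent response but potency above 100 µM; inactive = the rest.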

Molecular target: 4'-phosphopantetheinyl transferase ffp (Bacillus subtilis) (UniProt Q9F4F7)
Assay: Gel-Based Assay for Inhibitors of Bacillus subtilis Sfp phosphopantetheinyl transferase (PPTase)
Settings: purified Sfp, gel-based phosphopantetheinylation read-out
From the text: The covalent attachment of a phosphopantetheinyl (4'-PP) arm to a variety of synthases and other proteins is a key posttranslational protein modification. The 4'-PP is installed on the proteins post-translationally from coenzyme A (CoA) on a conserved serine residue by action of phosphopantetheinyl transferase (PPTase) enzymes. Phosphopantetheinylation is essential for synthase activity, and removal of the PPTase gene precludes natural product synthesis in microorganisms, or in the case of fatty acid biosynthesis, renders the organism unviable. PPTase enzymes belong to a distinct structural superfamily. Within bacteria, these enzymes are grouped into two classes based upon primary structure, the AcpS-Type and Sfp-Type PPTases. […]
In this assay, compounds were evaluated by monitoring of fluorescence transfer to whole carrier protein substrates via polyacrylamide gel electrophoresis. […]
A DMSO solution of confirmed hits (0.5 microL) was added to a 1.33X enzyme solution (15 microL, containing 26.6 nM Sfp, 66 mM HEPES, 13.3 mM MgCl2, 0.0133% NP-40, 0.133% BSA, pH 7.6). […] Following the run, gels were imaged with a Chemi-Doc Plus imager (Bio-Rad, Hercules, CA) and band intensity quantified using the ImageJ software package. […]

Chain of 4'-phosphopantetheinyl transferase ffp (Bacillus subtilis) (Q9F4F7 whole entry, looked up): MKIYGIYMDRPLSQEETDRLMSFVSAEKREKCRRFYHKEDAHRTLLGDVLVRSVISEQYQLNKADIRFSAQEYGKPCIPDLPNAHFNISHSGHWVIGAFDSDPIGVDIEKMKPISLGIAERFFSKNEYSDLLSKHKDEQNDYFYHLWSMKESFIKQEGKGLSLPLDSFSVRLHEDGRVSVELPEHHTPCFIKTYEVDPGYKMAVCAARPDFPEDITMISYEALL

Compound | outcome
CCCOC(=O)Nc1sc2c(c1C(=O)OCC)CCC2 | inactive
Cc1nn2c(c1-c1ccccc1)N=C(c1ccco1)CC2c1ccccc1 (configuration not stated) | inactive
